Laboratory results taken from PubChem BioAssay.
For part of these data: Potency and affinity values are given separately. Active and inactive are the calls of the source. Entries that show only a call come without a potency. Unless noted, the limit is not given here; nearly all actives have IC50 up to about 0.98 µM.

Test system: not listed separately
Test: inhibition of 3D7 malaria parasite growth – strain 3D7 (AID 2306; call rule not given here)
Conditions: P. falciparum 3D7 erythrocytic growth, LDH absorbance, 72 h; at 2 µM; stronger effect = higher value

| SMILES | growth inhibition |
| --- | --- |
| CC(=O)Nc1ncc(C(=O)Nc2cccc(-c3cccc(-c4nc5ccccc5[nH]4)c3)c2)s1 | 92% (active) |
| CCN(CC)C(=O)C1CCCN(C(=O)Nc2cc(C(F)(F)F)cc(C(F)(F)F)c2)C1 (stereo not given) | 86% (active) |
| CCC(C)NS(=O)(=O)c1ccc2nc(Nc3ccc(C)cc3)n([C@H](C)C(C)(C)C)c2c1 (stereo not given in full) | 98% (active) |

Molecular target: Calcium-dependent protein kinase 1 (Plasmodium falciparum (isolate 3D7)) (UniProt P62344)
Test: PfCDPK1 kinase inhibitors, biochemical, TCAMS library (AID 1159585);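 also: inhibitors leave more ATP so luminescence rises with inhibition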
Conditions: recombinant PfCDPK1, Kinase-Glo ATP depletion luminescence

Calcium-dependent protein kinase 1 (Plasmodium falciparum (isolate 3D7)), sequence (P62344 whole entry, looked up): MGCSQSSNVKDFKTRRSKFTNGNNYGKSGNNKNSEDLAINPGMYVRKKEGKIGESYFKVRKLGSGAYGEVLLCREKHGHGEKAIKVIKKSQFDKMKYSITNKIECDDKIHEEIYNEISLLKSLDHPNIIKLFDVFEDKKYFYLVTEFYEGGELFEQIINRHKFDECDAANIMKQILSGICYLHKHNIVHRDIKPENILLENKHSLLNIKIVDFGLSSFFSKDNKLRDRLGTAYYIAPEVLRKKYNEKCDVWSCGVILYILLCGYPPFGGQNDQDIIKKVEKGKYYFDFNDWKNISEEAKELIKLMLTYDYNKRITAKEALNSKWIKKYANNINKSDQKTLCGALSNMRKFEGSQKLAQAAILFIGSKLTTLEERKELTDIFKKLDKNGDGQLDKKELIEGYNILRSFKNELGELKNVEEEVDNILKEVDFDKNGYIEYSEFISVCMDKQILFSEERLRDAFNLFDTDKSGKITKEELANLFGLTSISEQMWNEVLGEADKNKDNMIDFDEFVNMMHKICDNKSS

| SMILES | outcome |
| --- | --- |
| Cc1[nH]c(C)c(-c2ccc(OCc3cc(C(F)(F)F)cc(C(F)(F)F)c3)nc2)c(=O)c1Cl | inactive |
| COc1cc(C)c(NC(=O)c2cccc3c(=O)c(C)c(-c4ccccc4)oc23)cc1OC | inactive |
| Cc1c(CNCCCNc2cc(=O)c3ccccc3[nH]2)sc(C(F)F)c1Br | inactive |
| C[C@@H](C(N)=O)N1CCCCC1c1ccc(OCc2cccc(F)c2)cc1 (stereo not given in full) | inactive |
| O=[N+]([O-])c1ccc2c(-c3ccccc3)c(-c3ccccc3)n(O)c2c1 | inactive |
| CN1CCC(c2c[nH]c3ccc(NC(=O)Nc4ccc(-c5ccncc5)cc4Cl)cc23)CC1 | inactive |
| O=C(Nc1ccc(Cl)c(Cl)c1)N1CCc2cc3nccc(N4CCN5CCC[C@H]5C4)c3cc21 | inactive |
| CNC(=O)c1cnc(Nc2ccc(OCC(O)CN(C)C)cc2)nc1Nc1cccc(OC)c1 (stereo not given) | inactive |
| CC(=O)Nc1ccc(CN(Cc2ccc(OC(C)(C)C)cc2)Cc2ccc3c(c2)OCCO3)cc1 | inactive |
| O=C(NCC1CCC(C(=O)NCc2cccc(C(F)(F)F)c2)CC1)c1ccc(O)c(-c2ccc(Cl)c(Cl)c2)c1 (stereo not given) | inactive |
| CC1(C)N=C(N)N=C(N)N1c1ccc(Cl)c(Cl)c1 | inactive |
| CCOc1ccc(-c2cc3nc(C4CCNCC4)c(C(=O)Nc4ccc(C)cc4Cl)cn3n2)cc1 | inactive |
